HTR2A ag – mouse Htr2a agonists via beta-arrestin recruitment, primary screen, cell-based, luminescence. 5-hydroxytryptamine receptor 2A (Mus musculus), P35363. CHO-K1 mHTR2A beta-arrestin complementation; percent of 30 µM serotonin response. activation, % at 7.6 µM. 360,000 compounds, 0.66% hits. AID 624169, 2012;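 active = activation above a run cutoff, the mean activation of all tested compounds plus 3 SD, cut at about 14% in these data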;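 also: 0% = plate median of compound wells and 100% = 30 µM serotonin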
ABHD5 PLIN5 PPI – ABHD5-PLIN5 interaction inhibitors, primary screen, cell lysate, split luciferase complementation, luminescence. inhibition, % at 4 µM. 360,000 compounds, 0.78% hits. Split G. princeps luciferase complementation, 4 h. Perilipin-5 (Homo sapiens) + 1-acylglycerol-3-phosphate O-acyltransferase ABHD5 (Homo …;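 active = inhibition above the mean inhibition across every tested compound plus 3 SD, cut at about 22% in these data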;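 also: 0% = DMSO only wells and the 100% control is not disclosed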
Target sequence (Q00G26 whole entry, looked up): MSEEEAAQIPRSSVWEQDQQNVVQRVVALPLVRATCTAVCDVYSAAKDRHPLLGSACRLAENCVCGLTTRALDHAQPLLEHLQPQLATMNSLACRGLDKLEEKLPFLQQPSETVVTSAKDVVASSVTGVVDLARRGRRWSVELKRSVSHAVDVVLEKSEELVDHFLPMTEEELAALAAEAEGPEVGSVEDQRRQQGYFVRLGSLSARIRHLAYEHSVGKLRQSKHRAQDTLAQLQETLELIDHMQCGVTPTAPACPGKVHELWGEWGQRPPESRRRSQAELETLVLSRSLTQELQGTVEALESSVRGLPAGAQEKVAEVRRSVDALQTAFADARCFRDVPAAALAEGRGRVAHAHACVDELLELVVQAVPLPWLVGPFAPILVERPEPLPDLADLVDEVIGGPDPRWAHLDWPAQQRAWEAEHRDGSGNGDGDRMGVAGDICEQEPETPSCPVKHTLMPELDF
Target sequence (Q8WTS1 whole entry, looked up): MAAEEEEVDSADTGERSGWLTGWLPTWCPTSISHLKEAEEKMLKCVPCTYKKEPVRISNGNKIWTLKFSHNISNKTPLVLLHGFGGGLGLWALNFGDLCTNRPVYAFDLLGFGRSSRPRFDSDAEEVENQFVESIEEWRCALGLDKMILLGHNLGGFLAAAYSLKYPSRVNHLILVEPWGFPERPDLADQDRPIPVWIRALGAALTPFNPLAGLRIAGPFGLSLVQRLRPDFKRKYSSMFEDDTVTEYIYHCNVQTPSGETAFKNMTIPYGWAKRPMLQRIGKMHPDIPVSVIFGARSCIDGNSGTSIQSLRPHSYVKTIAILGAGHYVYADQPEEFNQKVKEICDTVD
CRFR2-BP antag – antagonists of CRF-BP/CRF-R2 complex, primary screen, cell-based, HEK293, calcium dye fluorescence, uHTS. CRF-induced calcium fluorescence. inhibition, % at 11.8 µM. 350,000 compounds, 0.59% hits. AID 588475, 2011;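 active = inhibition of the ligand-induced calcium signal above about 50% at the single tested concentration, limit read from the data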
TLR9-MyD88 inh – inhibitors of TLR9-MyD88 association in cells, primary screen, cell-based, CHO, BLA complementation, fluorescence. Toll-like receptor 9 (Homo sapiens) + Myeloid differentiation primary response protein …. CCF4 FRET ratio. inhibition, % at 4.98 µM. 340,000 compounds, 0.21% hits;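 active = inhibition above the mean over all tested compounds plus 3 SD, cut at about 21% in these data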;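 also: 0% = DMSO only wells and 100% = clavulanate BLA inhibitor control wells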
NOD2-RIPK2 inh – NOD2-RIPK2 binding disruptors in cells, primary screen, fluorescence, CHO cells, BLA complementation | CCF4 ratio | inhibition, % at 4.98 µM | Receptor-interacting serine/threonine-protein kinase 2 (Homo sapiens), O43353 | 360,000 compounds, 0.38% hits; in the data active = inhibition above about 21%;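 also: 0% = vehicle only and 100% = reference blocker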
TLR4 MyD88 comp – inhibitors of TLR4-MyD88 association in cells, primary screen, cell-based, HeLa CL3-4, BLA complementation, FRET ratio; HeLa CL3-4 TLR4/MyD88 BLA complementation; inhibition, % at 8.4 µM; 200,000 compounds, 0.18% hits; AID 861, 2007; in the data active = inhibition above about 25%;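 also: 0% = vehicle and 100% = reference inhibitor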
The depositor's hits bear a star. In the library only some 2.4% were active in any assay of this set; here they are far more common.

For CCOc1ccc(-n2c(C)cc(C(=O)CCl)c2C)cc1 the results were HTR2A ag -3, ABHD5 PLIN5 PPI 4, CRFR2-BP antag 9, TLR9-MyD88 inh -2, NOD2-RIPK2 inh 8 and TLR4 MyD88 comp 20.
`O=C(OCC(=O)N1CCCCC1)c1cccs1` gave HTR2A ag 0, ABHD5 PLIN5 PPI 8, CRFR2-BP antag -15, TLR9-MyD88 inh -6 and NOD2-RIPK2 inh -5.
For CC(=O)c1ccc(NC(=O)CCc2nnc3ccc(N4CCC5(CC4)OCCO5)nn23)cc1 the results were HTR2A ag 7, ABHD5 PLIN5 PPI 8, CRFR2-BP antag 65*, TLR9-MyD88 inh 1 and NOD2-RIPK2 inh -7.
CN1CCN(c2nc(-c3ccccc3)ncc2S(C)(=O)=O)CC1 was read as HTR2A ag -7, ABHD5 PLIN5 PPI -3, CRFR2-BP antag -3, TLR9-MyD88 inh 6 and NOD2-RIPK2 inh -9.
COc1ccc(C(=O)OCC(=O)N(C)C2CCS(=O)(=O)C2)cc1S(=O)(=O)N(C)Cc1ccccc1 (stereo not drawn) was read as HTR2A ag 3, ABHD5 PLIN5 PPI -7, CRFR2-BP antag 109*, TLR9-MyD88 inh -3 and NOD2-RIPK2 inh 0.
For CCc1ccc(NC(=O)Cn2nc(C(=O)O)c3ccccc3c2=O)cc1 the results were HTR2A ag 7, ABHD5 PLIN5 PPI 2, CRFR2-BP antag 58*, TLR9-MyD88 inh -10 and NOD2-RIPK2 inh -9.
Cc1noc(C)c1COC(=O)Cc1ccc(Cl)c(Cl)c1 was read as HTR2A ag 2, ABHD5 PLIN5 PPI 2, CRFR2-BP antag 62*, TLR9-MyD88 inh 6, NOD2-RIPK2 inh -8 and TLR4 MyD88 comp -11.
Screening COc1cc(CNCCN2CCOCC2)ccc1OCc1cccc(Cl)c1 returned HTR2A ag -1, ABHD5 PLIN5 PPI 10, CRFR2-BP antag -4, TLR9-MyD88 inh 1, NOD2-RIPK2 inh -2 and TLR4 MyD88 comp -2.
Screening CC(=O)Nc1ccc(-c2ccnc3c2CC(C)(C(=O)NCc2ccc(N4CCN(C)CC4)cc2)O3)cc1 (stereo not drawn) returned HTR2A ag -5, ABHD5 PLIN5 PPI 4 and NOD2-RIPK2 inh 3.
COc1ccc(NC(=O)C2(C)Cc3c(-c4cccc(C(F)(F)F)c4)ccnc3O2)cc1OC (stereo not drawn) was read as HTR2A ag -1, ABHD5 PLIN5 PPI -3 and NOD2-RIPK2 inh 10.
Screening Cn1c(=O)cc(OCCCC(=O)NCCN2CCN(c3ccccc3F)CC2)c2ccccc21 returned HTR2A ag -4, ABHD5 PLIN5 PPI 6, CRFR2-BP antag 82*, TLR9-MyD88 inh 9, NOD2-RIPK2 inh -14 and TLR4 MyD88 comp -5.
For CC(=O)c1cccc(CN2CCCC(C(=O)Nc3ccc(-c4ccco4)cc3)C2)c1 (stereo not drawn) the results were HTR2A ag -3, ABHD5 PLIN5 PPI 30*, CRFR2-BP antag 4, TLR9-MyD88 inh -19 and NOD2-RIPK2 inh -8.
`O=C(NCc1cccs1)c1ccc2sc(C3=C[C@@H](O)[C@@H](O)[C@@H](CO)O3)nc2c1` gave HTR2A ag 7, ABHD5 PLIN5 PPI 2 and NOD2-RIPK2 inh -1.
Screening CCOc1ccccc1NC(=O)CCc1nnc2ccc(N3CCC(C)CC3)nn12 returned HTR2A ag 2, ABHD5 PLIN5 PPI 2, CRFR2-BP antag 69*, TLR9-MyD88 inh 4 and NOD2-RIPK2 inh -17.
For Cn1c(NCCN2CCCC2)nc2cc(-c3cccc(C(F)(F)F)c3)sc2c1=O the results were HTR2A ag -5, ABHD5 PLIN5 PPI 3 and NOD2-RIPK2 inh -3.
For Cc1cc(Br)c2nc(-c3ccccc3)c(Cc3cccc(Cl)c3)n2c1 the results were HTR2A ag 5, ABHD5 PLIN5 PPI -8 and NOD2-RIPK2 inh -14.
